Screen size: about 52,000 compounds; about 4,300 (8.3%) were called active. Cut-off read from the data, not from the text of the source: active = survival mostly below about 52% (no sharp cut-off); inactive = mostly above about 56%. Shown is part of a subset that was picked to be rich in actives.
These compounds were tested on DeltatarO mutant (assay: growth inhibition of S. aureus wild type versus tarO mutant, primary screen, teichoic acid synthesis inhibitors, RN4220, OD600 (AID 463173)). Details: OD600, 18 h, hits give low values, screened at 18.75 µg/mL (by protocol).

| Compound | survival |
| --- | --- |
| CCOc1ccccc1CNCc1cccn1-c1nnc(N2CCN(c3ccccc3)CC2)s1 | 47% (active) |
| CC[N+](C)(C)Cc1ccco1 | 80% (inactive) |
| CCC(C(=O)Nc1cccc(C#N)c1)n1c(=O)c(-c2ccccc2NC(C)=O)nc2ccccc21 (stereo not given) | 100% (inactive) |
| CCOC(=O)c1cc(OC(=O)c2ccc(OC)c(OC)c2)n(-c2ccccc2)n1 | 67% (inactive) |
| Cc1ccc(NC(=O)C2CCCN(S(=O)(=O)c3cccc4cccnc34)C2)cc1 (stereo not given) | 102% (inactive) |
| CCCCn1c(CNC(=O)C23CC4CC(CC(C4)C2)C3)nnc1SCC(=O)Nc1ccc(F)cc1 | 54% (active) |
| CCc1ccc(NC(=O)CSC2=Nc3ccccc3C3=NC(CCC(=O)NCc4ccccc4OC)C(=O)N23)cc1 (stereo not given) | 55% (inactive) |
| CCN1CCN(c2cc(C)c3cc(NC(=O)/C=C/c4ccc(C)cc4)ccc3n2)CC1 | 52% (inactive) |
| O=C(CCn1cccn1)NCc1ccc(Cl)cc1 | 73% (inactive) |
| COc1ccc(CNC(=O)CSc2c3c(nc4ccc(Cl)cc24)CCCC3)cc1 | 77% (inactive) |
| Cc1ccc(NC(=O)CN2C(=O)COc3ccc(S(=O)(=O)N4CCCCCC4)cc32)cc1Cl | 67% (inactive) |
| Cc1cc(C)c(Cn2c(CCNC(=O)c3ccco3)nc3ccccc32)c(C)c1 | 59% (inactive) |
| O=C(c1ccc2c(c1)N(Cc1ccccc1)C(=O)c1ccccc1S2(=O)=O)N1CCc2ccccc21 | 81% (inactive) |
| Cc1cc(C)cc(NC(=O)CCn2cnc3ccccc3c2=O)c1 | 77% (inactive) |
| O=C(NC1CCCCC1)C(Cc1ccccc1)N1C(=O)C2C3C=CC(C3)C2C1=O (stereo not given) | 92% (inactive) |
| Cc1cccc(C)c1NC(=O)CCS(=O)(=O)c1cccc2nonc12 | 74% (inactive) |
| O=C(NCc1ccccc1)C(=O)NCC(c1ccco1)S(=O)(=O)c1cccs1 (stereo not given) | 96% (inactive) |
| CCc1ccccc1N(C)C(=O)c1cn(CC(C)C)c(=O)c2cc(OC)c(OC)cc12 | 73% (inactive) |
| CCOC(=O)c1ccc(Nc2ncnc3c2cnn3-c2cccc(Cl)c2)cc1 | 75% (inactive) |
| Cc1cccc(NC(=O)c2cc(-c3ccc4c(c3)OCCO4)on2)c1 | 69% (inactive) |
| CCC(C)S(=O)(=O)c1oc(-c2ccc(F)cc2)nc1S(=O)(=O)c1ccc(F)cc1 (stereo not given) | 41% (active) |
| CC(=O)c1ccc(NC(=O)c2nc(-c3ccccc3)n(-c3ccc(C)cc3)n2)cc1 | 60% (inactive) |
| O=C(Nc1c(C(=O)N2CCN(c3ccc(F)cc3)CC2)oc2ccccc12)c1c(F)cccc1F | 95% (inactive) |

| Compound | survival |
| --- | --- |
| CCCn1c2ccccc2c2cnn(CC(=O)Nc3ccc(C)cc3Br)c(=O)c21 | 94% (inactive) |
| Cc1cccc(CNC(=O)CS(=O)(=O)c2cccc3nsnc23)c1 | 78% (inactive) |
| Cc1cccn2c(=O)cc(COc3cccc(NC(=O)c4ccccc4F)c3)nc12 | -5% (active) |
| COc1ccc(CN2CCN(c3ncnc4sc5c(c34)CCCC5)CC2)cc1F | 33% (active) |
| CC(C)N(C(=O)Cn1cc(S(=O)(=O)Cc2ccc(C(F)(F)F)cc2)c2ccccc21)C(C)C | 54% (inactive) |
| Cc1ccc(CSc2ccc(-c3cccs3)nn2)cc1 | 89% (inactive) |
| COC(=O)c1ccc(NC(=O)CSc2n[nH]c(CC(C)C)n2)cc1 | 36% (active) |
| COc1ccc(OC)c(NC(=O)Nc2c(C)n(C)n(-c3ccccc3)c2=O)c1 | 88% (inactive) |
| CC(C)CCn1c(=O)c2sccc2n2c(CCCC(=O)NC(C)C)nnc12 | 96% (inactive) |
| CCN(CC)S(=O)(=O)c1ccc2nc(NC(=O)c3ccc(Br)o3)sc2c1 | 87% (inactive) |
| COc1ccc(S(=O)(=O)c2cc3cc(C(C)(C)C)cc(O)c3oc2=O)cc1 | 26% (active) |
| CCOc1ccc(CCNC(=O)CCc2c(C)nc3c(-c4ccccc4)c(C)nn3c2C)cc1OCC | 70% (inactive) |
| CCC(NC(=O)Nc1ccc(OC)c(OC)c1)c1c(-n2cccc2)sc2c1CCN(C)C2 (stereo not given) | 65% (inactive) |
| Cc1cccc(-c2noc(CN(C(C)C)S(=O)(=O)c3ccc(Br)cc3)n2)c1 | 45% (active) |
| COc1ccc(Cl)cc1N(C)C(=O)Cc1noc2ccc(C)cc12 | 50% (inactive) |
| CCOC(=O)c1noc2ncnc(N3CCN(c4cccc(Cl)c4)CC3)c12 | 83% (inactive) |
| Cc1ccc(NC(=O)CCC(=O)N2Cc3ccccc3Oc3ncccc32)c(C)c1 | 99% (inactive) |
| COCCNC(=O)C(=O)NCC(c1cccnc1)N1CCN(c2ccccc2)CC1 (stereo not given) | 54% (active) |
| COc1cc(CNCCSc2nnnn2C)ccc1OCc1ccc(Cl)cc1Cl | 30% (active) |
| Cc1cc(Cl)ccc1NC(=O)CN(c1ccccc1Br)S(C)(=O)=O | 55% (inactive) |
| O=C(c1ccco1)N(Cc1cccs1)c1ccc(F)cc1 | 111% (inactive) |
| CCCc1cc(N2CCN(c3ccc(OC)cc3)CC2)n2cnnc2n1 | 71% (inactive) |
| N#Cc1cn(CC(=O)NCc2ccccc2)c2ccccc12 | 87% (inactive) |

| Compound | survival |
| --- | --- |
| CN(Cc1ccccc1)C(=O)CSc1c2c(nc3ccc(Cl)cc13)CCCC2 | 0% (active) |
| CCOC(=O)Cn1c(=O)n(-c2ccccc2OC)c2nc(-c3ccc(C(C)C)cc3)nc(C(N)=O)c21 | 86% (inactive) |
| COc1ccc(S(=O)(=O)N(CCc2ccccc2)CC(N)=O)cc1 | 88% (inactive) |
| COc1ccc(-c2nc(SCC(=O)Nc3ccccc3)c(-c3ccc(F)cc3)[nH]2)cc1OC | 49% (inactive) |
| CC(=O)c1ccc(S(=O)(=O)Nc2cccc(-c3ccc(N4CCCCC4)nn3)c2)cc1 | 80% (inactive) |
| Cc1ccccc1OCC(=O)Nc1ccc2nc(SCc3ccccc3)sc2c1 | 88% (inactive) |
| Cc1cc(=O)n(CC(=O)Nc2ccc(Cl)c(Cl)c2)c(-n2nc(C)cc2C)n1 | 117% (inactive) |
| COc1ccc(CNC(=O)c2ccc3c(c2)N(Cc2cccc(Cl)c2)C(=O)c2ccccc2S3)c(OC)c1 | 83% (inactive) |
| COc1ccc(NC(=O)c2c(NCc3ccc(OC)c(OC)c3OC)sc3c2CCC3)c(OC)c1 | 83% (inactive) |
| COc1ccc(-c2cn3nc(N4CCCC(C(=O)Nc5cc(C)cc(C)c5)C4)sc3n2)cc1 (stereo not given) | 75% (inactive) |
| O=C1CC(c2nc(-c3cccc(Cl)c3)no2)CN1c1ccc2c(c1)OCCO2 (stereo not given) | 144% (inactive) |
| CCn1ccc2c(OCC(=O)Nc3ccccc3C(F)(F)F)cccc2c1=O | 85% (inactive) |
| Cc1ccc(N2C(=O)c3[nH]nc(-c4ccc(Cl)cc4)c3C2c2ccc(F)cc2)cc1 (stereo not given) | 44% (active) |
| O=C(Nc1ccc(OC(F)(F)F)cc1)NC1COc2ccccc2C1 (stereo not given) | 0% (active) |
| Cc1ccc(S(=O)(=O)N2CCc3cc(C(=O)Nc4ccc(C(F)(F)F)cc4)ccc32)cc1 | 63% (inactive) |
| CCOC(=O)c1c(NC(=O)COc2ccc(Cl)cc2C)sc2c1CCCCC2 | 75% (inactive) |
| Cc1cc(C)c2c(=O)[nH]c(SCC(=O)NCCc3ccccc3)nc2n1 | 61% (inactive) |
| O=C(O)c1ccc(-n2c(/C=C\c3ccc(O)cc3)nc3ccccc3c2=O)cc1 | 58% (active) |
| COCCNC(=O)CSc1nc(-c2ccc(C)cc2)[nH]c1-c1ccc(OC)cc1 | 84% (inactive) |
| COc1ccc(-c2nn(CC(=O)NC3CCCC3)c3c2cnc2ccc(F)cc23)cc1 | 46% (active) |
| COc1ccc(CC(=O)NCC(c2ccc(Cl)cc2)N2CCOCC2)cc1 (stereo not given) | 71% (inactive) |
| COc1cc(Cl)c(NS(=O)(=O)c2ccc3[nH]c(=O)ccc3c2)c(OC)c1 | 102% (inactive) |
| CCOC(=O)c1c(NC(=O)CSc2nc(-c3ccc(OC)cc3)cc(C(F)(F)F)n2)sc(C)c1C | 68% (inactive) |

| Compound | survival |
| --- | --- |
| COc1cccc(-c2[nH]c3c(c2-c2c(-n4cccc4)n(C)c(=O)[nH]c2=O)c(=O)[nH]c(=O)n3C)c1 | 63% (active) |
| O=C(c1ccccc1)N1CCCC(c2nc3c(nnn3Cc3ccc(F)cc3F)c(=O)[nH]2)C1 (stereo not given) | 101% (inactive) |
| COc1ccc(-n2c(SC)nc3sc4c(c3c2=O)CCN(C(C)=O)C4)cc1 | 127% (inactive) |
| O=C(COC(=O)c1ccccc1Cl)Nc1nccs1 | 94% (inactive) |
| COc1ccc(CCNC(=O)c2ccc3c(c2)CCN3S(=O)(=O)c2ccc(C)cc2)cc1 | 43% (active) |
| O=C(O)CCc1ccc(-c2ccccc2)n1-c1cccc(Br)c1 | 65% (inactive) |
| COc1cc(C(=O)n2nc(C)c(Sc3ccc(Cl)cc3)c2C)cc(OC)c1OC | 57% (inactive) |
| Cc1ccc2nc(-c3cccnc3)c(Nc3ccc(C(C)C)cc3)n2c1 | 94% (inactive) |
| COc1ccc(S(=O)(=O)N2CCN(Cc3nc4ccc(C)cc4o3)CC2)cc1 | 84% (inactive) |
| CC(=O)N1CCCC1c1nc2ccccc2n1Cc1cccc(C)c1 (stereo not given) | 72% (inactive) |
| CCOC(=O)c1cnc2c(ccc3ccccc32)c1Nc1ccc(Cl)cc1 | 23% (active) |
| Cc1c(-c2cccc(NC(=O)C(C)(C)C)c2)nc2ncccn12 | 79% (inactive) |
| COc1cccc(C(=O)NCC(c2ccc(N(C)C)cc2)N2CCCC2)c1OC (stereo not given) | 94% (inactive) |
| N#Cc1ccccc1Cn1c(=O)n(Cc2ccc(C(=O)NC3CCN(Cc4ccccc4)CC3)cc2)c(=O)c2ccccc21 | 90% (inactive) |
| CCC(=O)N1c2ccccc2CC1C(=O)NCCN1CCN(c2cc(Cl)ccc2C)CC1 (stereo not given) | 52% (active) |
| Cc1nn(CCC(=O)Nc2cccc(C#N)c2)c(C)c1S(=O)(=O)N1CCCCC1 | 88% (inactive) |
| CC(NC(=O)c1ccccc1)c1nc2ccccc2n1Cc1ccc(Cl)cc1 (stereo not given) | 83% (inactive) |
| Cc1ccc(C(=O)NCC(c2cccs2)S(=O)(=O)c2cccs2)cc1C (stereo not given) | 78% (inactive) |
| COc1ccc(CCNC(=O)CCn2c(=O)c3cccn3c3ccc(F)cc32)cc1OC | 45% (active) |
| O=C(O)c1cc2ccccc2[nH]c1=O | 107% (inactive) |
| Cc1ccc(S(=O)(=O)N=C2SCCCS2)cc1 | 91% (inactive) |

From PubChem BioAssay AID463173 (ICCB-Longwood Screening Facility, Harvard Medical School, 2010)
